3 compounds from PubChem BioAssay can be followed below.

Inconclusive results are not listed. Calls of active or inactive are those of the source.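 Rule for the calls, unless noted: active = normalized viability below 100% at a tested concentration; inactive = the rest.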

Assay [1] is described as follows: growth inhibition of DIPG glioma cells, dose response, cell-based, SU-DIPG-XVII, MIPE5.0, CellTiter-Glo, qHTS (AID 1347060; cut-off not given, nearly all actives have AC50 up to about 26 µM;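 for AC50: cells exposed to compound for 48 hours before viability readout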). The settings on record: SU-DIPG-XVII viability, CellTiter-Glo ATP luminescence. In general terms: ATP-based viability assays read luminescence as a measure of living cells.
A short description of assay [2]: growth inhibition of DIPG glioma cells, dose response, cell-based, SU-DIPG-XIII, MIPE5.0, CellTiter-Glo, qHTS (AID 1347064; cut-off not given, nearly all actives have AC50 up to about 23 µM;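 for AC50: cells exposed to compound for 48 hours before the viability read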). The settings on record: SU-DIPG-XIII viability, CellTiter-Glo ATP luminescence.
Assay [3] in a line: viability loss in pontine glioma line – cell-based, SU-DIPG-XXV, MIPE5.0, CellTiter-Glo, qHTS, dose response (AID 1347065; cut-off not given, nearly all actives have AC50 up to about 26 µM;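 note: cells exposed to compound for 48 hours before ATP readout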). The settings on record: CellTiter-Glo ATP luminescence.
Assay [4] is described as follows: JHH-DIPG-1 glioma cell viability, MIPE5.0 library, CellTiter-Glo luminescence, qHTS (AID 1347067; cut-off not given, nearly all actives have AC50 up to about 26 µM;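 note: cells exposed to compound for 48 hours before readout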). The settings on record: JHH-DIPG-1 glioma viability, CellTiter-Glo ATP luminescence.
Assay [5] in a line: SU-DIPG-XXV glioma cell viability, MIPE5.0 library, qHTS (AID 1347068; cut-off not given, nearly all actives have IC50 up to about 30 µM;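 for IC50: cells exposed to compound for 48 hours before viability readout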). A general note: In qHTS, concentration-response curves come from the screen itself.
Assay [6] is described as follows: sensitizers of A549 cells to miR-34 induction, primary screen, imaging, A549 dox-inducible miR-34, nuclei and caspase counts (AID 1347080;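 active = compounds whose cell count with miR-34 switched on is under 0.7 times the count with it off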). The settings on record: A549 miR-34 inducible, Hoechst nuclei count, 48 h.
Assay [7] in a line: survival rescue of mitochondrial mutant cells in low glucose, primary screen, MELAS cybrids, Rieske KO mouse fibroblasts, CellTiter-Glo (AID 1508586;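 active = mean z-score across replicates of 1.96 or higher in either the MELAS or the Rieske mutant cell line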;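 note: z relative to plate mean and SD of compound and empty wells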).
The nature of assay [8]: ovarian cancer cell viability with rucaparib, profiling panel, oncology-focused library, rucaparib conditional (AID 1508598). The settings on record: patient-derived ovarian cancer cells, CellTiter-Glo viability, 144 h, stronger effect = lower value.
The mark [9] stands for this setting: stronger effect = lower value, cell number ratio, induced over uninduced.
[10] abbreviates: measured here: relative caspase fold change +Dox/-Dox.
Where [11] appears, read: measured here: total cells with miR-34 induction, stronger effect = lower value.
[12] abbreviates: measured here: total cells without miR-34 induction.
[13] abbreviates: MELAS cybrid survival, CellTiter-Glo 48 h, stronger effect = higher value.
Setting [14] is: Rieske KO mouse fibroblast survival, CellTiter-Glo 72 h.

For orientation: AC50 means the midpoint of the concentration-response curve, whichever way the signal moves. What is called IC50 is the concentration that gives 50% inhibition. As to `CCN1CCN(Cc2ccc(Nc3ncc(F)c(-c4cc(F)c5nc(C)n(C(C)C)c5c4)n3)nc2)CC1`, the AC50 in assay [1] was 5.9 µM (active); in assay [2] it was 7.42 µM (active); in assay [3], 6.61 µM (active); in assay [4] it was 8.33 µM (active). Besides, the IC50 in assay [5] was 23.5 µM (active). The fold change in assay [6] (setting [9]) is 0.908 (inactive); in assay [6] (setting [10]) it was 0.558. For the same compound, the results for the cell count in assay [6] (setting [11]) and in assay [6] (setting [12]) were 2650 and 2920, respectively. The z-score in assay [7] (setting [13]) was 5.9 (active); in assay [7] (setting [14]), -5.11.
The viability is a read-out of living cells in per cent, often relative to untreated cells. On to `C=CC(=O)Nc1cccc(Nc2nc(Nc3ccc(NC4CN(CCF)C4)cc3OC)ncc2C(F)(F)F)c1`, for which the AC50 in assay [1] is 1.48 µM (active); in assay [2], 2.35 µM (active); in assay [3], 1.32 µM (active); in assay [4], 2.63 µM (active). The 50% inhibitory concentration (IC50) in assay [5] is 0.833 µM (active). Besides, the fold change in assay [6] (setting [9]) is 0.964 (inactive); in assay [6] (setting [10]), 0.345. The cell count in assay [6] (setting [11]) came out at 1930; in assay [6] (setting [12]) it was 2000. Moreover, the values for the z-score in assay [7] (setting [13]) and in assay [7] (setting [14]) were 0.32 (inactive) and 1.6, respectively. For the same compound, the viability in assay [8] (at 0.000305 µM, OCI-C5x cells, with rucaparib 10 µM, 100% = cells with rucaparib alone) is 115% (inactive); in assay [8] (at 0.000305 µM, OCI-C5x cells, without rucaparib), 107% (inactive); in assay [8] (at 0.000305 µM, OCI-P5x cells, with rucaparib 20 µM, 100% = cells with rucaparib alone), 98.4% (active); in assay [8] (at 0.000305 µM, OCI-P5x cells, without rucaparib), 92.9% (active); in assay [8] (at 0.00122 µM, OCI-C5x cells, with rucaparib 10 µM, 100% = cells with rucaparib alone), 122% (inactive); in assay [8] (at 0.00122 µM, OCI-C5x cells, without rucaparib) it was 120% (inactive). Besides, the viability is 99.4% (active) in assay [8] (at 0.00122 µM, OCI-P5x cells, with rucaparib 20 µM, 100% = cells with rucaparib alone); 89.9% (active) in assay [8] (at 0.00122 µM, OCI-P5x cells, without rucaparib); 123% (inactive) in assay [8] (at 0.00488 µM, OCI-C5x cells, with rucaparib 10 µM, 100% = cells with rucaparib alone); 114% (inactive) in assay [8] (at 0.00488 µM, OCI-C5x cells, without rucaparib); 96.9% (active) in assay [8] (at 0.00488 µM, OCI-P5x cells, with rucaparib 20 µM, 100% = cells with rucaparib alone); 94.8% (active) in assay [8] (at 0.00488 µM, OCI-P5x cells, without rucaparib). For the same compound, the viability in assay [8] (at 0.0195 µM, OCI-C5x cells, with rucaparib 10 µM, 100% = cells with rucaparib alone) was 118% (inactive); in assay [8] (at 0.0195 µM, OCI-C5x cells, without rucaparib), 108% (inactive); in assay [8] (at 0.0195 µM, OCI-P5x cells, with rucaparib 20 µM, 100% = cells with rucaparib alone), 98.4% (active); in assay [8] (at 0.0195 µM, OCI-P5x cells, without rucaparib), 103% (inactive); in assay [8] (at 0.0781 µM, OCI-C5x cells, with rucaparib 10 µM, 100% = cells with rucaparib alone) it was 102% (inactive); in assay [8] (at 0.0781 µM, OCI-C5x cells, without rucaparib) it was 115% (inactive). The viability in assay [8] (at 0.0781 µM, OCI-P5x cells, with rucaparib 20 µM, 100% = cells with rucaparib alone) was 103% (inactive); in assay [8] (at 0.0781 µM, OCI-P5x cells, without rucaparib), 98.1% (active); in assay [8] (at 0.313 µM, OCI-C5x cells, with rucaparib 10 µM, 100% = cells with rucaparib alone), 132% (inactive); in assay [8] (at 0.313 µM, OCI-C5x cells, without rucaparib), 127% (inactive); in assay [8] (at 0.313 µM, OCI-P5x cells, with rucaparib 20 µM, 100% = cells with rucaparib alone), 106% (inactive); in assay [8] (at 0.313 µM, OCI-P5x cells, without rucaparib) it was 104% (inactive). In addition, the viability in assay [8] (at 1.25 µM, OCI-C5x cells, with rucaparib 10 µM, 100% = cells with rucaparib alone) was 119% (inactive); in assay [8] (at 1.25 µM, OCI-C5x cells, without rucaparib) it was 126% (inactive); in assay [8] (at 1.25 µM, OCI-P5x cells, with rucaparib 20 µM, 100% = cells with rucaparib alone), 83.8% (active); in assay [8] (at 1.25 µM, OCI-P5x cells, without rucaparib), 83.2% (active); in assay [8] (at 5 µM, OCI-C5x cells, with rucaparib 10 µM, 100% = cells with rucaparib alone), 19.5% (active); in assay [8] (at 5 µM, OCI-C5x cells, without rucaparib), 94.4% (active). Further, the viability was 13.3% (active) in assay [8] (at 5 µM, OCI-P5x cells, with rucaparib 20 µM, 100% = cells with rucaparib alone) and 20% (active) in assay [8] (at 5 µM, OCI-P5x cells, without rucaparib).
With `COc1cc2c(cc1OCCCN1CCCC1)N=C(N)C21CCC1`, the result in assay [1], in assay [2], in assay [3], in assay [4] and in assay [5] was inactive.
